Assay outcomes as filed in PubChem BioAssay.
This is a sample that favours compounds with a hit; in the whole collection about 1.6% have one here.
dFosB act-1: activators of mouse delta FosB homodimer | P13346 | purified delta FosB, TAMRA-CDK5 oligo fluorescence polarization; percent of positive-control signal above neutral wells | activation, % at 25 µM | 340,000 tested, 0.99% active;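 active = mean activation above about 17%, with every replicate also reaching it, limit read from the data, passing the limit was not always enough; inconclusive = only one of the two conditions met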
Target sequence (P13346 whole entry, looked up): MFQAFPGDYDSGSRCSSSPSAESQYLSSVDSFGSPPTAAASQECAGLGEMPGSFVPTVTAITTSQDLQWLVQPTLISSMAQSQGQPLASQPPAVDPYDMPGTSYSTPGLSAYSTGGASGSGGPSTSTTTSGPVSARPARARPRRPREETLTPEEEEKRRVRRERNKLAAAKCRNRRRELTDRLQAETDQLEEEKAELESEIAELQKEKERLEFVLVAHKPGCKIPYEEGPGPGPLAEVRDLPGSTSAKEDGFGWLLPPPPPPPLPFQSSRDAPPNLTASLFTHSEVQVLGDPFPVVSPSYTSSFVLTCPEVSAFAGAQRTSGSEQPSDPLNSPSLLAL
Dyrk1A ADPGlo: Dyrk1A (rat) kinase inhibition. AID 504441. ADP-Glo luminescence, NFATc1 peptide. inhibition, % at 12.5 µM. 310,000 tested, 0.43% active; in the data active = inhibition above about 50%;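 note: plate controls were vehicle with enzyme for no effect and no enzyme for full effect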
Bfl-1 A1 inh: inhibitors of the anti-apoptotic protein A1, read as caspase activation | AID 2462 | caspase activation, % (no concentration beside the values) | 330,000 tested, 0.066% active | MEF A1-2A-BIM cells, Caspase-Glo 3/7 luminescence, 3 h; percent of clofoctol response, vehicle zero;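 active = over half of replicate activation scores above 10%, or exactly half above 10 with the replicate mean above 10; inconclusive = replicate mean below 10 yet half the replicates above 10; inactive = over half of replicates below 10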
Beta2AR agonist: human beta-2 adrenergic receptor agonism by FAP; P07550; Am2.2-beta2AR cells, FAP receptor internalization, flow cytometry; response, % (no concentration beside the values); 340,000 tested, 0.43% active; AID 504454;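 active = response above a set limit, near 3 SD of response in nonfluorescent compounds, cut at about 42% in these data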
dFosB act-2: enhances mouse delta FosB homodimer binding to DNA; purified delta FosB, TAMRA-CDK5 oligo fluorescence polarization; normalised: neutral wells 0, positive control 100; shares compounds with dFosB act-1; activation, % at 24.9 µM; 2,400 tested, under 10 active; AID 588690;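 active = highest replicate activation at or above 34% and every replicate reaching that threshold; inconclusive = meets only one of the two criteria; inactive = meets neither criterion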;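 note: higher polarization means more probe DNA bound by delta FosB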
* marks the source's active call; other numbers are inactive results; ? = inconclusive; nt = no result given.

SMILES | dFosB act-1 | Dyrk1A ADPGlo | Bfl-1 A1 inh | Beta2AR agonist | dFosB act-2
O=C(N/N=C/C=C\c1ccccc1[N+](=O)[O-])c1cc(-c2ccc3ccccc3c2)n[nH]1 | 25* | -2 | nt | 6 | 2
CN1CCC(N(C)C(=O)c2cc(-c3ccc(F)cc3)nc3ccccc23)CC1 | 1 | -8 | -1 | 0 | nt
COc1ccc(C(=O)NNC(=O)C(NC(=O)c2ccccc2NC(=O)c2ccco2)C(C)C)cc1 (stereo not drawn) | 32* | 5 | 0 | 8 | -1
O=C(NNC(=O)c1cc(Br)c(Br)s1)c1csc(N2CCOCC2)n1 | 44* | 4 | 1 | 4 | 1
Cc1cnc(C(=O)OC(C)C(=O)c2c(C)[nH]c3ccccc23)cn1 (stereo not drawn) | -6 | -5 | -1 | 0 | nt
O=C(CCNC(=O)C1CCN(S(=O)(=O)c2ccccc2)CC1)NCCc1cccc(F)c1 | -1 | -4 | 1 | -5 | nt
COc1cccc(NC(=O)CSc2nnc(NC(=O)C3CCC3)s2)c1 | -1 | 4 | 1 | 1 | nt
COc1ccc(/C=N/N=C2/NC(=O)C(CC(=O)NC(N)=O)S2)cc1 (stereo not drawn) | 19* | -2 | -1 | 4 | nt
COc1cc(/C=N/NC(N)=S)ccc1OCC(=O)Nc1ccc(C)c(C)c1 | -1 | -1 | 0 | 5 | nt
CCN1CCN(c2cc(C)c3cc(NC(=S)NCCN(C)C)ccc3n2)CC1 | 20* | 2 | 1 | 14 | 7
COc1ccc(OCC(=O)Nc2c(C(=O)N3CCC(N4CCCCC4)CC3)oc3ccccc23)cc1 | 10 | 0 | 0 | 1 | nt
O=Cc1cn(-c2ccccc2)nc1-c1cc2c(ccc3ccccc32)oc1=O | 2 | -1 | -1 | 6 | nt
Cc1ccc(NC(=O)/C=C/c2ccc(Cl)cc2)nc1 | -4 | 2 | -1 | -2 | nt
Cc1ccc(S(=O)(=O)NC2=C(N3CCN(c4ccccc4F)CC3)C(=O)c3ccccc3C2=O)cc1 | -8 | 2 | -1 | 4 | nt
CN1/C(=C/C=N/n2cnnc2)C(C)(C)c2ccccc21 | 20* | 5 | 0 | 14 | 0
NC(=O)c1ccc(NC(=O)CNC(=O)c2sc3ccccc3c2Cl)cc1 | 38* | nt | 1 | 5 | 2
O=c1cc(N=Nc2ccc(Cl)cc2)[nH]c(=O)[nH]1 | -7 | -1 | -1 | 51* | nt
O=C(Cn1nc(-c2ccccc2)ccc1=O)Nc1ccc(-n2cnnn2)cc1 | 58* | 1 | 0 | 9 | 2
Cc1ccc(CN2CCN(c3ccccc3)CC2)o1 | -3 | 3 | 1 | -1 | nt
COc1ccc2nc(NC(=O)c3ccc4ncsc4c3)sc2c1 | 22* | 22 | -1 | 8 | 5
COc1ccc(/C=C/C(=O)OCC(=O)Nc2ccc3c(c2)OCO3)cc1 | 28* | nt | 0 | -1 | -9
COc1cc(OC)cc(C(=O)Nc2ccccc2-c2nnn(CC(=O)Nc3cc(C)on3)n2)c1 | 95* | -3 | 0 | -8 | 5
CCOC(=O)c1cnc(SCc2nc(N)nc(Nc3ccccc3)n2)nc1N | 35* | -2 | 1 | -20 | -1
Cc1ccc(S(=O)(=O)Nc2ccc(C(=O)NCCCN3CCOCC3)cc2)cc1[N+](=O)[O-] | 0 | 1 | 1 | -4 | nt
CC(=O)c1ccc(OCC(=O)Nc2ccccc2C(=O)NC2CC2)cc1 | 30* | -1 | 0 | 0 | 0
SMILES | dFosB act-1 | Dyrk1A ADPGlo | Bfl-1 A1 inh | Beta2AR agonist | dFosB act-2
Cc1cc2cc(CNC(=O)c3ccc(S(=O)(=O)N4CCCCC4)cc3)ccc2n1C | 33* | 1 | 1 | 7 | 2
O=C(O)c1cccc(S(=O)(=O)NCc2cccs2)c1 | 1 | 0 | 1 | 5 | nt
Cc1ccccc1C(=O)NNC(=O)Cc1cccc2ccccc12 | -1 | -4 | 0 | 2 | nt
CCOc1ccc(Nc2cc(C)c3ccccc3n2)cc1 | -4 | 10 | 0 | 5 | nt
CCOC(=O)CNC(=O)c1ccc(OCC(F)(F)F)cc1 | -7 | 4 | -7 | 7 | nt
CCOC(=O)c1c(NC(=O)Cn2nc(C(=O)O)c3ccccc3c2=O)sc2c1CCC(C)C2 (stereo not drawn) | -8 | -7 | -1 | 11 | nt
O=S(=O)(NC1CC1)c1ccc(S(=O)(=O)N2CCCC3(CCCCC3)C2)cc1 | 16* | -2 | 0 | 10 | 7
CCc1ccccc1N(CC(=O)NCc1ccco1)C(=O)CCC(=O)Nc1nccs1 | -9 | 2 | 1 | 10 | nt
CC(=O)Nc1ccc(NC(=O)C(C)OC(=O)CNC(=O)c2sc3ccccc3c2Cl)cc1 (stereo not drawn) | 4 | -2 | 0 | 14 | nt
CC(=O)Nc1ccccc1-c1nc2ccccc2nc1OCC(=O)c1ccc2ccccc2c1 | 30* | 1 | 0 | 13 | -4
CN(C)c1nc(N)nc(CSc2nc3cc(Cl)ccc3o2)n1 | 28* | -6 | 1 | -5 | 6
Cc1cc2[nH]c(=O)c(=O)[nH]c2cc1S(=O)(=O)NC1CCC(C)CC1 (stereo not drawn) | -1 | -6 | 1 | 5 | nt
Cn1c2ccccc2c2cc(C(=O)OCC(=O)N3CC(=O)Nc4ccccc43)sc21 | 39* | -7 | 0 | 6 | 3
O=C(CCc1nc2ccccc2c(=O)[nH]1)Nc1nnc(SCc2ccc(Cl)cc2)s1 | ? | 15 | 0 | 2 | nt
COc1ccc(/C=N/NC(=O)c2ccco2)cc1COc1ccc(F)cc1 | 75* | -3 | 1 | 10 | 3
CC(=O)NCc1ccc(S(=O)(=O)N2CCN(S(=O)(=O)c3ccc4ccccc4c3)CC2)cc1 | 49* | -2 | nt | -1 | 3
NS(=O)(=O)c1ccc(NC(=O)c2cc(-c3ccccc3O)n[nH]2)cc1 | -5 | 1 | -1 | 10 | nt
O=C(COC(=O)c1n[nH]c2ccccc12)Nc1ccc([N+](=O)[O-])cc1 | 14 | -1 | 0 | -5 | nt
COc1cc(C(=O)Nc2ccccc2-c2nnn(CC(N)=O)n2)cc(OC)c1OC | -11 | 4 | 0 | -2 | nt
COc1ccc(CC(=O)OCC(=O)Nc2ccc(N3CCOCC3)cc2)cc1 | -6 | -10 | 0 | 7 | nt
CO/N=C/C(C#N)=C/c1ccc(OC)cc1 | -4 | 0 | -2 | -2 | nt
COc1ccc(/C=C(\C#N)C(=O)OCC(=O)NCc2ccccc2OC)cc1 | 31* | -2 | 0 | -3 | 4
Cc1cnc(C(=O)N2CCN(S(=O)(=O)c3ccc(F)c(F)c3F)CC2)cn1 | 19* | nt | -1 | 3 | -2
COc1cc(/C=C2\SC(=S)N(NC(=O)c3ccccc3O)C2=O)ccc1O | 7 | 17 | -1 | -21 | nt
